Test results as given in PubChem BioAssay AID1159580 (chemical genetic matrix, 2015).
The whole screen tested about 5,500 compounds, of which about 2,000 (36%) were called active. Roughly 18% stayed inconclusive and do not appear here. No stated cut-off is given here; in the data, active means normalized growth mostly below about 0.91 (no sharp cut-off); inconclusive means no clear call, values can overlap the other calls; inactive means mostly above about 0.92. The list shows a part of the results.

Assay: chemical genetic growth profiling, strain panel (AID 1159580);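 further: tested at 20 µM; growth read once vehicle control cultures reached saturation at 30 °C; 1 = growth at the plate median or of vehicle wells; lower values mean less growth of the strain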
Conditions: growth OD

Measured: normalized growth

Cc1onc(-c2ccccc2)c1C(=O)NC1C(=O)N2[C@@H]1SC(C)(C)[C@@H]2C(=O)O (some centres not stated)
inactive: S. cerevisiae deletion strains, locus YJR075W, strain HOC1, active compounds read low 1.02 | S. cerevisiae deletion strains, locus YKL009W, strain mrt4, active compounds read low 1.01 | S. cerevisiae deletion strains, locus YKL068W, active compounds read low 1.01 | S. cerevisiae deletion strains, locus YKL085W, strain MDH1 (second series), active compounds read low 1.01 | S. cerevisiae deletion strains, locus YKL085W, strain MDH1, active compounds read low 1.01 | S. cerevisiae deletion strains, locus YKL160W, strain elf1, active compounds read low 1.06 | S. cerevisiae deletion strains, locus YKL190W, strain CNB1, active compounds read low 1.01 | S. cerevisiae deletion strains, locus YKR001C, strain vps1, active compounds read low 1.01 | S. cerevisiae deletion strains, locus YKR026C, strain gcn3, active compounds read low 1.02 | S. cerevisiae deletion strains, locus YKR091W, strain srl3, active compounds read low 1.01 | S. cerevisiae deletion strains, locus YLL001W, strain dnm1, active compounds read low 1.02 | S. cerevisiae deletion strains, locus YLL026W, active compounds read low 1.01 | S. cerevisiae deletion strains, locus YLL041C, strain sdh2, active compounds read low 1.01 | S. cerevisiae deletion strains, locus YLR027C, strain aat2, active compounds read low 1.01 | S. cerevisiae deletion strains, locus YLR039C, strain RIC1, active compounds read low 1.01 | S. cerevisiae deletion strains, locus YLR058C, strain SHM2, active compounds read low 1.01 | S. cerevisiae deletion strains, locus YLR102C, strain apc9, active compounds read low 1 | S. cerevisiae deletion strains, locus YLR113W, strain HOG1, active compounds read low 0.975 | S. cerevisiae deletion strains, locus YLR221C, strain rsa3, active compounds read low 1.03 | S. cerevisiae deletion strains, locus YLR258W, strain gsy2, active compounds read low 1.02 | S. cerevisiae deletion strains, locus YLR262C, strain YPT6 (second series), active compounds read low 1.05 | S. cerevisiae deletion strains, locus YLR262C, strain YPT6, active compounds read low 1.04 | S. cerevisiae deletion strains, locus YLR268W, strain sec22, active compounds read low 1.05 | S. cerevisiae deletion strains, locus YLR320W, strain mms22, active compounds read low 1.04 | S. cerevisiae deletion strains, locus YLR330W, strain CHS5, active compounds read low 1.01 | S. cerevisiae deletion strains, locus YLR342W, strain FKS1 (second series), active compounds read low 1.01 | S. cerevisiae deletion strains, locus YLR342W, strain FKS1, active compounds read low 1.02 | S. cerevisiae deletion strains, locus YLR357W, strain rsc2, active compounds read low 1.09 | S. cerevisiae deletion strains, locus YLR370C, strain arc18, active compounds read low 1.02 | S. cerevisiae deletion strains, locus YLR371W, strain rom2, active compounds read low 1.01 | S. cerevisiae deletion strains, locus YLR384C, strain iki3, active compounds read low 1.03 | S. cerevisiae deletion strains, locus YLR418C, strain cdc73, active compounds read low 0.998 | S. cerevisiae deletion strains, locus YML016C, strain PPZ1, active compounds read low 1.01 | S. cerevisiae deletion strains, locus YML032C, strain rad52, active compounds read low 1.03 | S. cerevisiae deletion strains, locus YML120C, strain ndi1, active compounds read low 1.02 | S. cerevisiae deletion strains, locus YML124C, strain tub3, active compounds read low 1.01 | S. cerevisiae deletion strains, locus YMR058W, strain fet3, active compounds read low 1.01 | S. cerevisiae deletion strains, locus YMR078C, strain ctf18, active compounds read low 1.01 | S. cerevisiae deletion strains, locus YMR125W, strain sto1, active compounds read low 1.02 | S. cerevisiae deletion strains, locus YMR129W, active compounds read low 1.01 | S. cerevisiae deletion strains, locus YMR205C, strain PFK2, active compounds read low 1.05 | S. cerevisiae deletion strains, locus YMR223W, strain ubp8, active compounds read low 0.975 | S. cerevisiae deletion strains, locus YMR231W, strain pep5, active compounds read low 1.02 | S. cerevisiae deletion strains, locus YMR263W, strain SAP30, active compounds read low 1.01 | S. cerevisiae deletion strains, locus YMR307W, strain GAS1, active compounds read low 0.981 | S. cerevisiae deletion strains, locus YNL067W, strain RPL9B, active compounds read low 1.02 | S. cerevisiae deletion strains, locus YNL071W, strain lat1, active compounds read low 1.01 | S. cerevisiae deletion strains, locus YNL128W, strain TEP1, active compounds read low 1 | S. cerevisiae deletion strains, locus YNL153C, strain GIM3, active compounds read low 1.01 | S. cerevisiae deletion strains, locus YNL183C, strain NPR1, active compounds read low 0.946 | S. cerevisiae deletion strains, locus YNL209W, strain ssb2, active compounds read low 1.01 | S. cerevisiae deletion strains, locus YNL233W, strain BNI4, active compounds read low 1 | S. cerevisiae deletion strains, locus YNL248C, strain rpa49, active compounds read low 1.01 | S. cerevisiae deletion strains, locus YNL250W, strain rad50, active compounds read low 1.01 | S. cerevisiae deletion strains, locus YNL271C, strain bni1, active compounds read low 1.01 | S. cerevisiae deletion strains, locus YNL298W, strain CLA4, active compounds read low 1.02 | S. cerevisiae deletion strains, locus YNL307C, strain MCK1, active compounds read low 1.01 | S. cerevisiae deletion strains, locus YNL322C, strain KRE1 (second series), active compounds read low 1.03 | S. cerevisiae deletion strains, locus YNL322C, strain KRE1, active compounds read low 1 | S. cerevisiae deletion strains, locus YNR049C, strain mso1, active compounds read low 1.02 | S. cerevisiae deletion strains, locus YNR052C, strain pop2, active compounds read low 1 | S. cerevisiae deletion strains, locus YOL006C, strain TOP1, active compounds read low 1.02 | S. cerevisiae deletion strains, locus YOL012C, strain htz1 0.833 | S. cerevisiae deletion strains, locus YOL147C, strain pex11, active compounds read low 1.01 | S. cerevisiae deletion strains, locus YOR001W, strain rrp6, active compounds read low 0.971 | S. cerevisiae deletion strains, locus YOR061W, strain CKA2, active compounds read low 1.01 | S. cerevisiae deletion strains, locus YOR069W, strain VPS5, active compounds read low 1.01 | S. cerevisiae deletion strains, locus YOR070C, strain gyp1, active compounds read low 1.02 | S. cerevisiae deletion strains, locus YOR080W, strain dia2, active compounds read low 1.02 | S. cerevisiae deletion strains, locus YOR083W, strain WHI5, active compounds read low 1.04 | S. cerevisiae deletion strains, locus YOR106W, strain vam3, active compounds read low 1.03 | S. cerevisiae deletion strains, locus YOR136W, strain idh2, active compounds read low 0.992 | S. cerevisiae deletion strains, locus YOR144C, strain elg1, active compounds read low 1.01 | S. cerevisiae deletion strains, locus YOR184W, strain ser1, active compounds read low 1.01 | S. cerevisiae deletion strains, locus YOR231W, strain MKK1, active compounds read low 1.01 | S. cerevisiae deletion strains, locus YOR265W, strain rbl2, active compounds read low 1.01 | S. cerevisiae deletion strains, locus YOR270C, strain vph1, active compounds read low 1.02 | S. cerevisiae deletion strains, locus YOR290C, strain snf2, active compounds read low 1.02 | S. cerevisiae deletion strains, locus YOR316C, strain cot1, active compounds read low 1.01 | S. cerevisiae deletion strains, locus YPL051W, strain arl3, active compounds read low 1.01 | S. cerevisiae deletion strains, locus YPL055C, strain LGE1, active compounds read low 1.05 | S. cerevisiae deletion strains, locus YPL078C, strain atp4, active compounds read low 1.01 | S. cerevisiae deletion strains, locus YPL106C, strain sse1, active compounds read low 1.04 | S. cerevisiae deletion strains, locus YPL240C, strain hsp82, active compounds read low 1.02 | S. cerevisiae deletion strains, locus YPL241C, strain CIN2, active compounds read low 1.01 | S. cerevisiae deletion strains, locus YPL256C, strain CLN2, active compounds read low 0.98 | S. cerevisiae deletion strains, locus YPR119W, strain clb2, active compounds read low 1 | S. cerevisiae deletion strains, locus YPR141C, strain kar3, active compounds read low 1.02 | S. cerevisiae deletion strains, locus YPR163C, strain tif3, active compounds read low 1.02 | S. cerevisiae deletion strains, locus YPR167C, strain met16, active compounds read low 1.01 | S. cerevisiae deletion strains, strain wtn01, active compounds read low 1.04 | S. cerevisiae strains, strain wild type, active compounds read low 1
